Source: PubChem (National Center for Advancing Translational Sciences (NCATS))
Marburg entry inh = qHTS for inhibitors of binding or entry into cells for Marburg Virus; Marburg virus pseudotyped entry inhibition, cell reporter; Potency, µM (doses to about 37.8 µM), inactives show top-dose activity change, negative = inhibition, actives largely listed as inhibitors; actives 1.8% (n = 300,000); calls by dose curve; tested in HEK293 cells; note: potency is the fitted concentration of half-maximal effect
Vaccinia Venus = qHTS for Stage-Specific Inhibitors of Vaccinia Orthopoxvirus: Venus Reporter Primary qHTS; Vaccinia virus Venus reporter expression, fluorescence; Potency, µM (series often up to 36.5 µM), inactives show at the highest dose activity change, negative = inhibition, actives largely listed as inhibitors; actives 0.46% (n = 330,000); AID 720580, 2013; calls by dose curve; tested in A549 cells; note: potency is the fitted concentration of half-maximal effect; nearly all actives have a fitted effect of over 30% in size
HCMV antiviral = qHTS Assay for inhibitors of the human cytomegalovirus (HCMV); actives 4.5% (n = 410,000); activity change, negative = inhibition, % at 57.5 µM; AID 1259415, 2018; HFF cells, HCMV-luciferase reporter, 72 h; stronger effect = lower value; in the data active = activity change below about -60%; inconclusive = no clear call, values can overlap the other calls; inactive = above about -39%
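Compounds were evaluated in HFFs infected with an HCMV luciferase reporter virus (MOI 1 PFU/cell). Luciferase in lysates collected 72 h post infection served as the replication measure.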
LASV entry inh = qHTS for Inhibitors of binding or entry into cells for Lassa Virus | Lassa virus pseudotype entry inhibition, cell reporter | Potency, µM (top dose mostly 37.9 µM), inactives show at the top dose activity change, negative = inhibition, most hits filed as inhibitors | actives 1.2% (n = 300,000); calls by dose curve; tested in HEK293 cells; note: potency is the fitted concentration of half-maximal effect; nearly all actives have a fitted effect of over 50% in size
HCV inh = qHTS Assay for Inhibitors of Hepatitis C Virus (HCV). Huh7.5.1 HCVcc-Cre infection, luciferase reporter, 44 h. Potency, µM (series often up to 41.8 µM), without a hit: at the highest dose activity change, negative = inhibition, actives largely listed as inhibitors. actives 3.4% (n = 340,000). AID 651820, 2012; active = well fitted inhibition curve with a large enough effect; inconclusive = small, poorly fitted or top-dose-only effect, or another doubt; inactive = no such curve, though single readings can be large or run the other way; note: potency is the fitted concentration of half-maximal effect
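After 44 h co-culture of compound, cells and HCVcc-Cre (~0.5 moi), substrate is added for 15 min at room temperature and luciferase measured over 15 sec. Cells were seeded at 1,000/well and pre-cultured 4 h.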
Vaccinia mCherry = qHTS for Stage-Specific Inhibitors of Vaccinia Orthopoxvirus: mCherry Reporter Primary qHTS. actives 0.63% (n = 310,000). Vaccinia virus mCherry reporter infection, fluorescence. AID 720579, 2013. Potency, µM (doses to about 36.5 µM), for the others: top-dose activity change, negative = inhibition, usual class: inhibitors; calls by dose curve; tested in A549 cells; note: potency is the fitted concentration of half-maximal effect; nearly all actives have a fitted effect of over 35% in size
Numbers without * were called inactive; i = inactive; ? = inconclusive; nt = no result given; + = active, no number; ! = a repeat was not active; [ ] = remark or other dose. An excerpt weighted towards active compounds, which were near 7.8% of everything screened. % is set by controls: 0 for no effect and ±100 for the full control effect.

SMILES | Marburg entry inh | Vaccinia Venus | HCMV antiviral | LASV entry inh | HCV inh | Vaccinia mCherry
Cc1cccc(CN2CCN(Cc3ccc(Cl)cc3)CC2)c1 | ? | -1.3% | 4.2 | ? | 6.31µM* | -12.7%
CC(C)C[C@@H]1NC(=O)[C@H](Cc2ccccc2)N(C)C(=O)[C@H](C)NC(=O)c2ccccc2NC(=O)[C@H](Cc2ccc(O)cc2)N(C)C1=O | nt | -23.6% | -29.9 | nt | 8.91µM* | ?
Cc1cc(C)c(C)c(S(=O)(=O)Nc2ccc3cn[nH]c3c2)c1C | nt | nt | -84.3* | nt | 12.6µM* | nt
Cc1ccc(NC(=O)Cc2ccc(-n3c(C)nc4cccnc43)cc2)cc1C | nt | -18.9% | + | ? | nt | -22.3%
COc1ccc(CN2CCN(S(=O)(=O)c3ccc(C)cc3)CC2)cc1Br | ? | nt | -8.1 | ? | 31.6µM* | nt
Cn1c(=O)n(CCc2ccccc2)c(=O)c2c1nc1n2CCCN1Cc1ccccc1 | ? | -7.0% | 15.7 | 15.8µM* | 15.8% | nt
CC(C)c1ccc(NC(=O)CSc2nc3ccccc3nc2Cc2ccccc2)cc1 | nt | -15.7% | -12.4 | 29.3%[46.1 µM] | nt | -3.6%
CCN(CC(O)COc1ccc(OCC(O)CN(CC)C2CCCCC2)cc1)C1CCCCC1 (stereo not drawn) | ? | -17.1% | -21.7 | ? | 5.01µM* | ?
CC(Oc1ccccc1)C(=O)Nc1nnc(S(=O)(=O)N2CCCCCC2)s1 (stereo not drawn) | nt | -15.4% | -69.2*! | -4.5%[46.1 µM] | 15.9% | -22.8%
Cc1sc2nc(C(C)C)nc(SCC(=O)N3CCN(C(=O)c4ccco4)CC3)c2c1C | 6.0% | -28.2% | -26.2 | -16.5% | 11.2µM* | -27.6%
CCC(C)(C)c1ccc(OCCCC[n+]2cccc(C)c2)c(C(C)(C)CC)c1 | ? | ? | -101.4* | ? | ? | ?
Cc1ccc(-n2nc(C)c3c(C)c(CCC(=O)NCc4ccccc4Cl)c(C)nc32)cc1 | 24.5%[46.1 µM] | -17.8% | 49.6 | 8.2%[46.1 µM] | nt | -20.4%
Cc1nc(C(=O)NNC(=O)c2ccc(C(F)(F)F)cc2)cs1 | ? | -24.9% | -89.2* | -17.3% | ? | ?
COC(=O)c1cn(CCOc2ccc(C)cc2)c2ccccc12 | ? | nt | -12.6 | 2.3% | ? | nt
C/C(=N\OCC(=O)N/N=C/c1ccc(C)cc1O)c1cccs1 | -18.6% | nt | 6.6 | 14.5% | 10µM* | nt
C#CC(=O)N(c1cccc(OC)c1)C(C(=O)NC1CCCC1)c1cccs1 (stereo not drawn) | 2.91µM* | 14.1µM* | -100.7* | ? | 0.562µM* | 20µM*
Cc1oc(-c2cccc(Cl)c2)nc1CN1CCC(C(=O)N2CCN(c3ccccn3)CC2)CC1 | nt | -23.2% | nt | nt | ? | -27.4%
O=C(N/N=C/c1ccc(O)cc1O)/C(=C/c1ccccc1)CCO | ? | ? | -18.4 | ? | ? | 11.2µM*
O=C1C(c2c(O)[nH]c3ccccc23)=Nc2ccccc21 | nt | -1.8% | 59.8 | nt | 14.0% | -8.7%
CCn1c2ccccc2c2cc(/C=C3/C=Cc4ccccc43)ccc21 | nt | -21.3% | nt | nt | nt | -7.6%
O=C(NCc1cccs1)c1ccc(Cn2c(SCc3cccc(F)c3)nc3cccnc32)cc1 | nt | -20.7% | -70.0* | ? | nt | -20.8%
Cc1csc(NC(=O)CSc2nnc3ncccn23)n1 | 3.9% | nt | -86.8* | 3.7% | 3.8% | nt
Cc1nc(C)c(-c2csc(Nc3ccc(O)cc3C)n2)s1 | 5.3%[46.1 µM] | ? | -33.0 | -13.9%[46.1 µM] | 3.9% | 1.12µM*
CCC[C@H]1[C@@H](NS(=O)(=O)c2ccc([N+](=O)[O-])cc2[N+](=O)[O-])CC[C@@]23CCCN2C(=O)CCC[C@@H]13 | nt | nt | -20.6 | nt | nt | nt
COc1ccc(-n2c(SCC(=O)NCC3CCCO3)nc3ccccc3c2=O)cc1Cl (stereo not drawn) | nt | -18.6% | -67.5* | nt | nt | i
SMILES | Marburg entry inh | Vaccinia Venus | HCMV antiviral | LASV entry inh | HCV inh | Vaccinia mCherry
Cc1ccccc1Cn1c(C)c(C(=O)N(C)Cc2ccc(F)cc2)sc1=O | nt | 1.0% | -60.2* | nt | nt | 35.1%
Cc1ccc(S(=O)(=O)N/N=C\c2cc([N+](=O)[O-])ccc2Cl)cc1 | ? | -18.0% | -89.9* | ? | 12.5% | -8.6%
Cc1ccc(CN(c2ccc(C(=O)N3CCc4ccccc4C3)cc2)S(C)(=O)=O)cc1 | 0.0% | nt | -34.1 | ? | 10µM* | nt
Cc1ccc(S(=O)(=O)Nc2nc(-c3ccccc3)cs2)cc1 | -12.9% | -1.5% | ? | 26.8% | 2.7% | -19.0%
COc1ccc(-n2c(=O)c3c4c(sc3n(CC(=O)NCc3ccco3)c2=O)CCC4)c(OC)c1 | -8.5% | nt | nt | -2.7% | 12.6µM* | nt
Cc1nnc(N2CCC(C(=O)NCCc3ccccc3)CC2)c2nn(-c3ccc(Cl)cc3)c(C)c12 | nt | ? | -10.5 | 11.5%[46.1 µM] | nt | ?
Cc1ccc(S(=O)(=O)N2CCN(CCOc3ccccc3)CC2)cc1 | -21.8% | -7.7% | -30.8 | -3.6%[46.1 µM] | -14.6% | i
CCN(Cc1ccccc1)S(=O)(=O)c1ccc(C(=O)Nc2nnc(-c3ccccc3OC)o2)cc1 | ? | -13.9% | -60.8* | ? | 6.7% | i
COc1ccccc1-c1cc(C(F)(F)F)nc(S(=O)(=O)CCCC(=O)Nc2ccc(F)c(Cl)c2)n1 | 24.5%[46.1 µM] | 4.8% | 10.2 | 3.7%[46.1 µM] | nt | 4.1%
Cc1c(Cl)cccc1NC(=S)NNc1ncc(C(F)(F)F)cc1Cl | 20.6µM* | nt | -102.5* | ? | ? | nt
O=C(c1ccc(Cl)cc1)c1cn(Cc2ccccc2)c2cc3c(cc2c1=O)OCCO3 | ? | ? | -63.5* | ? | nt | ?
Cc1ccc(NC(=O)CCCn2c(=O)c3cccn3c3cccnc32)c(C)c1 | nt | -14.4% | -14.5 | -14.0%[46.1 µM] | nt | -20.4%
CCCc1cc(=O)[nH]c(Nc2cc(Cl)ccc2OC)n1 | -1.3%[46.1 µM] | -11.6% | 2.7 | 13.9%[46.1 µM] | nt | -22.5%
COC(=O)C(Nc1cc(OC)ccc1OC)(c1cccc(OC)c1)C(Nc1cc(OC)ccc1OC)c1ccc(Br)cc1 (stereo not drawn) | nt | nt | -20.3 | nt | nt | nt
CC(C)C(C)(C#N)NC(=O)CSc1ncnc2sc(-c3ccccc3)cc12 (stereo not drawn) | -25.7% | ? | -32.9 | -16.9% | 12.6µM* | ?
CCOc1ccc2nc(NC(=O)CSC3=NCCS3)sc2c1 | ? | ? | -34.2 | ? | 8.91µM* | nt
COc1ccc(Br)cc1CNC(=O)Cn1c(=O)c2cccn2c2ccc(F)cc21 | nt | -22.7% | -27.6 | 0.5%[46.1 µM] | nt | -20.6%
CCCCOc1ccc(C2c3c(oc4ccc(C)cc4c3=O)C(=O)N2CCCN(C)C)cc1OCC (stereo not drawn) | -2.5%[46.1 µM] | -1.8% | -20.6 | 3.0%[46.1 µM] | nt | -5.4%
Cc1ccc2oc(=O)c(S(=O)(=O)c3ccc(C(C)(C)C)cc3)cc2c1 | -4.1%[46.1 µM] | 7.8% | -1.2 | 16.3%[46.1 µM] | nt | -6.1%
CC(=O)c1ccc(NC(=O)C2CCC(CNS(=O)(=O)c3cccs3)CC2)cc1 (stereo not drawn) | 1.4%[46.1 µM] | -0.6% | 3.6 | 31.0%[46.1 µM] | nt | -9.6%
